# Beta apoptosis – inhibitors of cytokine-induced beta cell apoptosis, primary screen, luminescence. INS-1E cytokine-induced death, ATP luminescence, 48 h; percent of positive-control rescue, neutral wells zero. protection from apoptosis, % (test concentration not listed). 300,000 tested, 0.8% active;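 active = Every replicate reaches about 75%, or at least half do and their mean reaches it too, limit read from the data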;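 note: higher means more ATP so stronger rescue from cytokine killing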
# CSC inhib – cancer stem cell viability inhibitors, primary screen, luminescence; cancer stem cell-like cells viability; inhibition, % at 7.5 µM; 300,000 tested, 1.1% active; AID 2717, 2010; in the data active = inhibition above about 75%; tested in HMLE shEcad cells
# GRIN3A LBD mod – binders of NR3A ligand-binding domain, primary screen, biophysical, differential scanning fluorimetry, uHTS; NR3A LBD differential scanning fluorimetry, Tm shift; 0% = protein alone, 100% = glycine-bound protein; 340,000 tested, 2.5% active; AID 1259313, 2017; Tm shift relative to glycine control, % at 25 µM; Glutamate receptor ionotropic, NMDA 3A (GRIN3A) ligand-binding domain;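 active = melting temperature shift of at least 10% of the positive control shift, at one fixed dose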
# MPTP block – mitochondrial permeability transition pore inhibitors, primary screen, biochemical, isolated mouse mitochondria, absorbance; Ca2+ swelling absorbance, 30 min; inhibition, % at 10 µM; 360,000 tested, 1.4% active;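 active = inhibition of 50% or more, scaled per plate between neutral and stimulator controls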
# Mdm2-MdmX inh – inhibitors of human Mdm2-MdmX association, primary screen, cell-based, luminescence, split luciferase, SaOS-2, uHTS | SaOS-2 split-luciferase Mdm2/MdmX complementation | inhibition, % at 8 µM | 330,000 tested, 3% active;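 active = inhibition of at least 50% at 8 µM in the primary screen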
# Target sequence (O15151 whole entry, looked up): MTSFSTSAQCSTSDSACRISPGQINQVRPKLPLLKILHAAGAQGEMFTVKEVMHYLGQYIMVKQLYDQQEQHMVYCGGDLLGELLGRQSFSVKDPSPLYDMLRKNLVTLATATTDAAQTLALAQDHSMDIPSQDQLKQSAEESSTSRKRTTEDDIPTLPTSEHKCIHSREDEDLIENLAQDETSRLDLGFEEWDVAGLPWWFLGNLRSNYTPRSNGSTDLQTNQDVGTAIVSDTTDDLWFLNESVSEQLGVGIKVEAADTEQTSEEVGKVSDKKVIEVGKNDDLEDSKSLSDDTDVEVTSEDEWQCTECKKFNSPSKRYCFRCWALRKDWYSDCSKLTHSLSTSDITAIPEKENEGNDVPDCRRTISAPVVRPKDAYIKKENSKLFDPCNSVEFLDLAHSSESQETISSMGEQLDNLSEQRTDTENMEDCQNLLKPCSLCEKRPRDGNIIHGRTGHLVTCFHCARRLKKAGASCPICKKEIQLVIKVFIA
# Target sequence (Q00987 whole entry, looked up): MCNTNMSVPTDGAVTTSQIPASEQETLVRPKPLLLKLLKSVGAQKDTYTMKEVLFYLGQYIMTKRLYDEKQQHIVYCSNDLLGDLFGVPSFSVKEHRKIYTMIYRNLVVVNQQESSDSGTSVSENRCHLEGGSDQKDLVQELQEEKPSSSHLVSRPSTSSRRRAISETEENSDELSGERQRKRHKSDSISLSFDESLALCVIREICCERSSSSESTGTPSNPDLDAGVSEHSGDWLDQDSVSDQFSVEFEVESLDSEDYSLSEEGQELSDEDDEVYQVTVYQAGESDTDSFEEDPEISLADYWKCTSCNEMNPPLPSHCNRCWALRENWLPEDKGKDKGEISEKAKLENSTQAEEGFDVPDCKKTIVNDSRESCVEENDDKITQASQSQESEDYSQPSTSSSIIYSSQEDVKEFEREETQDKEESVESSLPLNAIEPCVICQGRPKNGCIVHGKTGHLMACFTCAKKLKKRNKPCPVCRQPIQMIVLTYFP
# SKKanGAS inh – S. pyogenes SKKanGAS growth inhibitors in kanamycin, primary screen, streptokinase expression inhibitor project, SKKanGAS strain, BacTiter-Glo luminescence; 6 h; 300,000 tested, 1.3% active; inhibition, % at 7.5 µM; AID 1662, 2009;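 active = mean replicate score, as percent of positive control median, at least 50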;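 note: strain carries kanamycin resistance gene driven by streptokinase promoter and grows in 40 µg/ml kanamycin; loss of luminescence reflects streptokinase promoter inhibition or plain growth inhibition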
# Numbers stand for hits; 0 = inactive; ? = inconclusive; - = no result shown. A selection: hits, their analogues and other compounds. The true share with any hit is near 6.9%.
SMILES,Beta apoptosis,CSC inhib,GRIN3A LBD mod,MPTP block,Mdm2-MdmX inh,SKKanGAS inh
Cc1ccc(-n2c(SCC(=O)Nc3ccc4c5c(cccc35)CC4)nc(O)cc2=O)cc1,0,0,0,0,0,52
CCOC(=O)C(=O)c1csc(NC(=O)CCSc2ccc(C)cc2)n1,0,0,0,0,0,0
COc1ccc(S(=O)(=O)N2CCN(C(=O)c3sccc3-c3ccccc3)CC2)cc1,0,0,0,0,0,0
O=C(COC(=O)c1cc([N+](=O)[O-])ccc1N1CCOCC1)Nc1ccc(Cl)cc1,-,0,0,0,0,0
Cc1ccccc1N1CCN(c2ccc(NC(=O)C3CCCCC3C(=O)O)cc2)CC1 (stereo not drawn),0,79,0,0,0,0
Cc1ccc2nc(SCC(=O)c3c[nH]c4ccccc34)[nH]c2c1,0,-,14.8,0,0,0
COc1ccccc1Nc1nc(N(C)c2ccccc2)nc(N)c1[N+](=O)[O-],0,0,0,0,0,0
O=C(Nc1ccccc1)c1nc[nH]c1C(=O)NCc1ccccc1,0,0,0,0,0,-
CCC(=O)Nc1ccc(C(=O)NNC(=O)COc2cccc(C)c2)cc1,0,0,0,0,0,0
COc1ccc(N2CC(C(=O)N3CCN(c4ccccc4F)CC3)CC2=O)cc1 (stereo not drawn),?,-,0,0,0,0
O=c1cc(-c2ccccc2)[nH]n1-c1ccccc1,-,-,0,0,-,-
Oc1ccc(F)c(CN2CCN(c3ncc(Cc4ccccc4)cn3)CC2)c1,-,-,-,0,-,-
Oc1ccc(Cl)cc1-c1cc(-c2ccccc2)n[nH]1,0,0,25,0,0,55
Cc1ncc(CO)c2cc(C(=O)Nc3cccc(F)c3)c(=Nc3cccc(C(N)=O)c3)oc12,0,0,0,0,0,0
N#Cc1nc(COc2ccc(-c3ccccc3)cc2)oc1NCCCN1CCOCC1,0,-,0,0,0,0
CC1(C)CC2CC(C)(CN2S(=O)(=O)c2ccc(C(=O)Nc3ccc(S(=O)(=O)N4CCOCC4)cc3)cc2)C1 (stereo not drawn),0,-,0,0,0,0
NC(=O)c1cc(-c2csc(NCCc3ccccc3)n2)ccc1O,0,0,10,0,0,0
COc1ccc(/C=C2\Sc3ccc(C(=O)NCc4cccnc4)cc3N(C)C2=O)cc1OC,0,0,0,0,0,66
Cc1noc(C)c1C(=O)OCC(=O)NC1CC1,0,0,16.3,0,0,0
CC(C)c1ccc(N2C(=O)CC(Sc3ncccn3)C2=O)cc1 (stereo not drawn),0,0,0,0,0,0
COc1ccccc1CCNC(=O)c1ccc2nc[nH]c2c1,-,0,0,0,0,0
O=S(=O)(NCCCCNS(=O)(=O)c1c(F)cccc1F)c1ccc2c(c1)OCCO2,0,0,15,0,0,-
Cn1c(CSc2nc3ccccc3n2C)nc2ccccc21,0,-,0,0,0,0
CN(C)C(CNC(=O)c1ccco1)c1cccs1 (stereo not drawn),0,0,0,0,0,0
COc1ccc(C(c2nnnn2C2CCCC2)N2CCC(C(N)=O)CC2)c(OC)c1 (stereo not drawn),-,-,14,0,-,0
SMILES,Beta apoptosis,CSC inhib,GRIN3A LBD mod,MPTP block,Mdm2-MdmX inh,SKKanGAS inh
O=c1c([N+](=O)[O-])c(O)c2ccccc2n1Cc1ccccc1,0,0,10,0,0,0
O=C(c1ccc(Br)o1)N1N=C(c2ccc(Cl)cc2)CC1c1ccco1 (stereo not drawn),0,0,0,0,0,59.9
CCOC(=O)c1nnn2c1nc(SCC(C)=O)c1ccccc12,0,0,0,0,0,0
O=C(Nc1cccc(C(F)(F)F)c1)NC1CCN(S(=O)(=O)c2ccc(F)cc2)CC1,-,0,19,0,0,0
CCOc1ccc(CN2CCN(c3cc(C)nc4c5c(C)cc(C)nc5nn34)CC2)cc1,-,-,-,-,-,0
O=c1c2ccccc2c(-c2ccc(O)cc2)nn1-c1cccc(C(F)(F)F)c1,0,0,24.9,0,0,0
Cc1ccc(-c2nnc3n2N=C(c2ccccc2)CS3)cc1,0,0,0,0,0,0
